In the library only some 2.4% were active in any assay of this set; here they are far more common.
PLCb3 inh = blocks human PLC-beta3 enzyme activity; AID 720704; Q01970; 370,000 compounds, 0.18% hits; Purified PLC-beta3, fluorogenic substrate, fluorescence; inhibition, % at 12.2 µM; in the data active means inhibition above about 11%;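 further: 0% = median of compound wells on plate and 100% = full blocker control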
MBD2 inh = blocks human MBD2 binding to methylated DNA; inhibition, % at 4.4 µM; Q9UBB5; 370,000 compounds, 0.31% hits; TR-FRET, MBD2 binding to methylated oligonucleotide; in the data active means inhibition above about 13%
PLCg1 inh = PLC-gamma1 (human) inhibition, primary screen; purified PLC-gamma1, fluorogenic substrate, fluorescence; inhibition, % at 12.2 µM; 370,000 compounds, 0.84% hits; P19174
UHRF1 MBD2 ctr = UHRF1 methyl-DNA binding inhibition; Q96T88; UHRF1 binding to methylated oligo, TR-FRET; inhibition, % at 4.4 µM; 370,000 compounds, 0.75% hits; in the data active means inhibition above about 21%;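 further: UHRF1 SRA domain binding a hemimethylated CpG hairpin DNA probe; 0% = median of test compound wells and 100% = reference inhibitor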
Target sequence (Q96T88 whole entry, looked up, the tested form may be a part): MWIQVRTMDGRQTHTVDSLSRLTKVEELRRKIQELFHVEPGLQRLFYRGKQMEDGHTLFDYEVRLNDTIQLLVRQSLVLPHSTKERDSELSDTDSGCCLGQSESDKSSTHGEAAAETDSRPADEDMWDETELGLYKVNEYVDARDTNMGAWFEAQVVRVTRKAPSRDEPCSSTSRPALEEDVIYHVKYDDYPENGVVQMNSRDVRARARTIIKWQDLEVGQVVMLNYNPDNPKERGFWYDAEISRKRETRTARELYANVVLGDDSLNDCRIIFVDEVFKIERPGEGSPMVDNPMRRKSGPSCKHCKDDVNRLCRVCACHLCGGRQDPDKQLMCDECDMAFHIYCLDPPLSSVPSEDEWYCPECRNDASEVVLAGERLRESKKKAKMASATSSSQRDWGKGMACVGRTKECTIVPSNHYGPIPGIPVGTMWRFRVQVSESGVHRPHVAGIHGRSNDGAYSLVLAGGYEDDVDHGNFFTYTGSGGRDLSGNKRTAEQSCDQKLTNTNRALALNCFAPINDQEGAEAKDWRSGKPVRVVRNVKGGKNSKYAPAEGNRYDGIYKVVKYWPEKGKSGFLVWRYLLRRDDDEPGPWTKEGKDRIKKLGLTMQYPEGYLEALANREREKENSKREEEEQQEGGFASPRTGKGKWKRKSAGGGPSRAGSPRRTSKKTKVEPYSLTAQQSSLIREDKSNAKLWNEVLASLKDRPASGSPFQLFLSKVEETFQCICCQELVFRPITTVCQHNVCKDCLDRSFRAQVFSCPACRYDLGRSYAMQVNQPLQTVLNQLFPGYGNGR
LEDGF integ inh = blocks HIV-1 LEDGF/p75-dependent DNA integration; TR-FRET IN-LEDGF/p75 DNA integration, Eu/Cy5; inhibition, % at 3.7 µM; 370,000 compounds, 0.64% hits;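 active means inhibition above the screen-wide mean plus 3 SD, cut at about 13% in these data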;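 further: signal is the Cy5 over europium emission ratio at 671 and 618 nm; 0% = plate median of compound wells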
PLCg1 ctr = inhibits human PLC-gamma1 in PLC-beta3 counter-screen; shares compounds with PLCg1 inh; purified PLC-gamma1, fluorogenic substrate, fluorescence; inhibition, % at 12.3 µM; 3,300 compounds, 3.1% hits; AID 743258
PLCb3 confirm = confirmation of human PLC-beta3 inhibitors | shares compounds with PLCg1 inh | purified PLC-beta3, fluorogenic substrate fluorescence | inhibition, % at 12.3 µM | 3,300 compounds, 1% hits | AID 743261; in the data active means inhibition above about 11%
* hit, by the source's call; i = inactive; nt = no result given. Unless noted, no stated cut-off is given here; in the data, active means inhibition above about 9.5%; inactive means the rest.

SMILES	PLCb3 inh	MBD2 inh	PLCg1 inh	UHRF1 MBD2 ctr	LEDGF integ inh	PLCg1 ctr	PLCb3 confirm
Cc1ccc(CNC(=O)OC(C)(C)C)c(/C=C/S(=O)(=O)NCCc2ccccc2)c1	-5	6	2	2	4	nt	nt
CC(C)(C)OC(=O)C[C@H]1C/C=C\C[C@@H](CC(=O)N(CCO)Cc2ccccc2)C(=O)N2CCC[C@@H]2COC1=O	11*	-4	0	2	1	-5	-2
CCOC(=O)c1cnc2ccc(Br)cc2c1NCCO	4	1	6	5	4	nt	nt
CCOC(=O)c1cccc(NC(=O)CN(C)S(=O)(=O)c2ccco2)c1	-2	-2	1	2	3	nt	nt
COCCN(C(=O)CSc1nnc(-c2ccc(C)c(C)c2)o1)c1c(N)n(CC(C)C)c(=O)[nH]c1=O	-8	3	0	5	-7	nt	nt
CN1CCN(c2ccc(S(=O)(=O)N3CCOCC3)cc2NC(=O)CSCc2ccccc2)CC1	-2	-6	1	-2	-1	nt	nt
Cc1ccsc1C(=O)Nc1ccc(O)c(-c2nc3ccccc3s2)c1	i	1	-381	-3	-5	nt	nt
COC(=O)c1ccccc1NC(=O)CCNC(=O)Cn1cnc2ccccc2c1=O	0	1	-2	-1	1	nt	nt
O=C(CN1CCN(S(=O)(=O)c2ccc(Br)cc2)CC1)Nc1ccc2c(c1)OCO2	0	1	10.0*	2	-3	-3	-3
CC(=O)Nc1c(C(=O)Nc2ccc3c(c2)OCO3)oc2ccccc12	-15	-2	-2	-1	-6	nt	nt
CN(CCc1ccccn1)C1CCCN(S(=O)(=O)c2ccc(F)c(Cl)c2)C1 (stereo not drawn)	-7	3	11*	-2	2	-5	-3
FC(F)(F)COc1nc(OCC(F)(F)F)nc(N2CCN(c3ccccc3)CC2)n1	1	5	1	1	0	nt	nt
CCN(CC)C(=O)CC[C@H]1CC[C@]2(CCCN(Cc3nccn3C)C2)O1	3	3	1	0	-3	nt	nt
CCOC(=O)C1(Cc2cccc(OC)c2)CCN(C/C=C/c2ccc(OC)cc2)CC1	0	10	-1	2	0	nt	nt
CCOC(=O)Cn1cc(CN2CCS(=O)(=O)N(Cc3ccc(Cl)cc3)C(C(=O)OC)C2)nn1 (stereo not drawn)	-1	6	2	11	2	nt	nt
COC(C(=O)NNS(=O)(=O)c1ccccc1[N+](=O)[O-])c1ccccc1 (stereo not drawn)	-4	-2	1	3	-6	nt	nt
COc1cc(/C=N/NC(=O)c2ccc(C)nc2)cc([N+](=O)[O-])c1O	8	-10	9.9*	-4	2	6	8
Nc1nonc1C(=O)NCCNCc1cc(Br)ccc1OCc1ccccc1F	11*	-2	9.8*	-1	8	0	3
Cc1ccnc(NC(=O)C23CC4CC(CC(C4)C2)C3)c1	11*	0	8	5	3	-2	-2
Cc1ccc(S(=O)(=O)NCC2CN(S(=O)(=O)c3ccc(C)cc3)c3ccccc3C(=O)N2c2ccc(F)cc2)cc1 (stereo not drawn)	6	-1	6	12	7	nt	nt
CCOC(=O)c1oc2ccccc2c1COC(=O)C(C)NC(=O)c1ccco1 (stereo not drawn)	1	-2	10*	0	5	2	5
Cc1cccc(NC(=O)N2CCCC2C(=O)Nc2ccccc2)c1 (stereo not drawn)	7	1	13*	1	4	-4	-4
CCOC(=O)n1c(=O)n(Cc2ccc(Cl)cc2Cl)c2ccccc21	4	-2	10*	2	0	-1	-3
CS(=O)(=O)N(Cc1ccccc1)c1ccc(C(=O)NC2CCCCC2O)cc1 (stereo not drawn)	4	-2	9.5*	4	-1	0	-3
CCCCc1ccc(N2C(=NC(=O)C3CCCO3)SC3CS(=O)(=O)CC32)cc1 (stereo not drawn)	-4	-2	9.6*	0	0	-4	-1
SMILES	PLCb3 inh	MBD2 inh	PLCg1 inh	UHRF1 MBD2 ctr	LEDGF integ inh	PLCg1 ctr	PLCb3 confirm
CC(=O)OCCCN1c2ccccc2Nc2nnc(-c3ccccc3)cc21	14*	-2	8	-1	2	-5	-1
O=C1C(=C(I)I)c2ccccc2-c2ccccc21	-12	-4	34*	-1	-20	39*	-2
CCOc1ccc(-n2c(SCC(=O)Nc3ccc4cn[nH]c4c3)nnc2-c2ccncc2)cc1	4	-4	2	2	2	nt	nt
COC(=O)[C@]12C[C@H](CC(=O)NCc3cccs3)C(=O)N(Cc3ccco3)C1=C[C@H](COCc1ccccc1)O[C@@H]2C	1	2	0	0	-3	nt	nt
COc1ccc(C2=NOC(Cn3nc(C(=O)NCc4cccc(Br)c4)cc3-c3ccccc3)C2)cc1 (stereo not drawn)	1	-2	2	-2	-1	nt	nt
CN(Cc1cn(-c2ccccc2)nc1-c1cc2ccccc2o1)C(=O)CCC(=O)O	0	4	10*	2	4	-6	-3
O=C(O)c1ccccc1NS(=O)(=O)c1ccc(NNC(=S)Nc2ccc(OC(F)F)cc2)c([N+](=O)[O-])c1	4	-1	14*	-5	10	17*	-15
O=C(O)c1ccccc1NS(=O)(=O)c1ccc(N/N=C/c2cccc(O)c2O)c([N+](=O)[O-])c1	1	-5	9.6*	1	3	4	1
CCN1CCN(CCC(=O)Nc2ccc3c(c2)OCO3)CC1	9	0	13*	4	3	3	-6
CN(C)C(=O)c1cn(-c2ccccc2)nc1-c1cc2ccccc2o1	2	1	0	4	-1	nt	nt
CCn1cc(C(=O)O)c(=O)c2cnc(N3CCN(C(=S)NC(=O)c4ccc(Cl)cc4Cl)CC3)nc21	5	5	10.0*	1	6	-16	-7
COc1ccc(Cn2c(NC(=O)c3ccccc3)nc(Cc3ccccc3)c2Cc2ccccc2)c(OC)c1	-22	-2	-16	0	5	nt	nt
O=C(CCc1ccccc1)N[C@H]1[C@@H](OC(=O)C2CC2)CCC[C@@]12C(=O)N(Cc1ccccc1)c1ccccc12	8	1	7	0	1	nt	nt
CC(CC(=O)Nc1ccc(Br)cc1F)S(=O)(=O)c1ccc2c(c1)NC(=O)CO2 (stereo not drawn)	-8	5	12*	6	-4	-6	-3
O=C(Nc1cccnc1)C12CC3CC(CC(C3)C1)C2	11*	-1	2	2	3	-9	-3
Cc1ccc(NC(=O)N2CCCC2C(=O)NCc2cccs2)cc1 (stereo not drawn)	8	-1	3	-1	-1	nt	nt
NS(=O)(=O)c1ccc(N/N=C/c2ccc(C(=O)O)cc2)c([N+](=O)[O-])c1	0	-16	6	-8	3	nt	nt
O=C(C1CCN(c2nc(-c3ccc(Br)cc3)cs2)CC1)N1CCNCC1	0	2	4	0	4	nt	nt
COc1cc(NC(=O)C2CCN(c3nnc(-n4cccc4)s3)CC2)cc(OC)c1	-1	-4	3	0	2	nt	nt
CC1=C(C)CC(C(=O)NNC(=O)c2ccccc2)C(C(=O)O)C1 (stereo not drawn)	10	0	11*	7	0	-3	0
COCCCN1C(=O)[C@H](CC(=O)NCCc2ccccc2OC)[C@]2(C(=O)OC)CCCCC=C12	-2	4	-1	1	-5	nt	nt
